Inconclusive results are not listed. Activity calls are given as the source filed them. Unless noted, the call rests on the fitted dose curve; in most records, active means well fitted curve in the direction sought with a large enough effect; inconclusive means small, poorly fitted or top-dose-only effect, or another doubt; inactive means no such curve, though single readings can be large; an effect the other way counts as inactive or inconclusive.

Test [1] has as its target Cytochrome P450 1A2 (Homo sapiens) (UniProt P05177). The test is described as follows: p450-cyp1a2 (AID 410; calls by dose curve; further: potency means the concentration at half of the fitted maximal effect). In outline:
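Read-out is luminescence from luciferin produced by CYP1A2 demethylation of Luciferin-ME (100uM, at Km). Detection reagent stopped the 60 min NADPH-dependent reaction; signals were normalized to 57 uM furafylline.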

For test [2], the target named is Mitogen-activated protein kinase 10 (Mus musculus) (UniProt Q61831). The test is described as follows: JNK3 AlphaScreen Assay (AID 530; active means well fitted curve in either direction with a large enough effect, not every such curve was filed as active;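 further: kinase came from lysate of stimulated human HepG2 cells; signal reports phosphorylation of biotinylated GST-cJun 1-79 at Ser73 with 10 µM ATP; series mostly up to about 57 µM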). In outline: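 Biotinylated GST-cJun(1-79) served as substrate for JNK3 in HepG2 lysates stimulated with IL-1beta and TNF-alpha. ATP was 10 uM final, pH 7.6. Ser73 phosphorylation was quantified by AlphaScreen (680 nm excitation).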

In test [3] the target is 3',5'-cyclic-AMP phosphodiesterase 4B (Homo sapiens) (UniProt Q07343). The test is described as follows: qHTS Assay for Inhibitors of PDE-IV (AID 607; active means well fitted activation curve with a large enough effect in the main read-out, with a control signal flat, not every such curve was filed as active). In a few lines: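 Cell-based read-out of cAMP via a modified cyclic nucleotide-gated channel and membrane potential dye (535/590 nm) in HEK293 cells expressing PDE4 endogenously. Compounds tested up to 22.9 uM final; 100 uM RO 20-1724 reference.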
3',5'-cyclic-AMP phosphodiesterase 4B (Homo sapiens), sequence (Q07343 whole entry, looked up): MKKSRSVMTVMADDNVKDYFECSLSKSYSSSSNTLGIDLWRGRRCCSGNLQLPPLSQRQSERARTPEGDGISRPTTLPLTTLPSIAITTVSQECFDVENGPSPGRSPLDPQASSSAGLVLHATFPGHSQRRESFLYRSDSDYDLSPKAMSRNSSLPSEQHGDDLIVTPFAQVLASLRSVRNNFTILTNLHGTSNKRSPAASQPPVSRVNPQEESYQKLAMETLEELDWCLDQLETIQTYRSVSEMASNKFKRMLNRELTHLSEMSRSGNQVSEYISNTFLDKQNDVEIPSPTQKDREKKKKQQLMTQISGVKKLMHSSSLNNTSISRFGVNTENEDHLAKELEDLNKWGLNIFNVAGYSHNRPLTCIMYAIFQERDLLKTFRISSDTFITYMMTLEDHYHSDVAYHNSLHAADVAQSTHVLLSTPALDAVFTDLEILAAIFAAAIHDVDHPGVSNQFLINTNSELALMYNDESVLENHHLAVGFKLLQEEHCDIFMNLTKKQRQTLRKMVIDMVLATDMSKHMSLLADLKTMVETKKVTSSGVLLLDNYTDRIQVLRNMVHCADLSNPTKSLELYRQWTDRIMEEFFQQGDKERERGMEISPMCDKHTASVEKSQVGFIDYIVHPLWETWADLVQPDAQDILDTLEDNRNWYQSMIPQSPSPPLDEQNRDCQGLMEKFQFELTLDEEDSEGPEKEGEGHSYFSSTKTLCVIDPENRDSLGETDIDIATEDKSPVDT
(In general: qHTS replaces the single test concentration by a dilution series.)

Test [4] deals with Cytochrome P450 2C9 (Homo sapiens) (UniProt P11712). The test can be described thus: qHTS Assay for Inhibitors and Substrates of Cytochrome P450 2C9 (AID 883). Further: potency means the concentration at half of the fitted maximal effect; nearly all actives have a fitted effect of over 60% in size. In a few lines:
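A luminogenic readout tracked human CYP2C9 (10nM) converting deoxyluciferin (100uM, at KM) in 25mM KPO4 during 60 min at 37C with regenerated NADPH. Values normalized to 57uM sulphaphenazole as complete inhibition.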

The target of test [5] is Cytochrome P450 3A4 (Homo sapiens) (UniProt P08684). The test can be described thus: qHTS Assay for Activators of Cytochrome P450 3A4 (AID 885). Further: nearly all actives have a fitted effect of over 65% in size. In outline:
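Luminescent readout of luciferin formed from 25 uM Luciferin-PPXE (KM level) by 20 nM CYP3A4 in 200 mM KPO4, with 60 min NADPH-driven reaction at room temperature after 10 min compound exposure. Ketoconazole (57 uM) defined 100% inhibition.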

Test [6] deals with Cytochrome P450 2D6 (Homo sapiens) (UniProt P10635). The test is described as follows: qHTS Assay for Inhibitors and Substrates of Cytochrome P450 2D6 (AID 891). Further: potency means the concentration at half of the fitted maximal effect; nearly all actives have a fitted effect of over 60% in size. In outline: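 Luminescent read-out of luciferin formed by 5 nM human CYP2D6 demethylating 30 uM Luciferin-ME EGE (Km level) over 60 min at room temperature after NADPH regeneration addition. Data normalized to full inhibition by 1.43 uM quinidine.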
Cytochrome P450 2D6 (Homo sapiens), sequence (P10635 whole entry, looked up): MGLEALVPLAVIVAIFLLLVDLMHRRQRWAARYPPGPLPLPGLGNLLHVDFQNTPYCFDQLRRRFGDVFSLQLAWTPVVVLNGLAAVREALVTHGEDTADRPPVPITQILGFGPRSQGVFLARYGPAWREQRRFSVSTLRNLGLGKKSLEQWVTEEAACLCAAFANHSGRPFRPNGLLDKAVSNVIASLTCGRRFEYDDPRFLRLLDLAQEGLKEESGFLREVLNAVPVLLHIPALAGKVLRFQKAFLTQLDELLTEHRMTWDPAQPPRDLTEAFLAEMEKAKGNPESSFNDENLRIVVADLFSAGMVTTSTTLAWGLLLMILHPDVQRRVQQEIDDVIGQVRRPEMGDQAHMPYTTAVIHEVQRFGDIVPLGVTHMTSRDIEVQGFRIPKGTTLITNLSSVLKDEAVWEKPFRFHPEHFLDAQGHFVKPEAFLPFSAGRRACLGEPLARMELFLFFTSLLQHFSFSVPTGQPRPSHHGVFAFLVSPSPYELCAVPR

In test [7] the target is Cytochrome P450 3A4 (Homo sapiens) (UniProt P08684). The test is described as follows: qHTS Assay for Inhibitors and Substrates of Cytochrome P450 3A4 (AID 884). Further: potency means the concentration at half of the fitted maximal effect; nearly all actives have a fitted effect of over 50% in size. In a few lines:
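Luminescent readout of luciferin produced by CYP3A4 (20 nM) dealkylation of Luciferin-PPXE, 25 uM (its KM). NADPH-driven reaction ran 60 min at RT after 10 min compound preincubation; data scaled to 57 uM ketoconazole as 100% inhibition.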

In test [8] the target is Cytochrome P450 2C19 (Homo sapiens) (UniProt P33261). The test can be described thus: qHTS Assay for Inhibitors and Substrates of Cytochrome P450 2C19 (AID 899). Further: potency means the concentration at half of the fitted maximal effect; nearly all actives have a fitted effect of over 60% in size. In outline:
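NADPH-dependent conversion of Luciferin-H EGE (10uM, at KM) by 5nM enzyme in 50mM KPO4, 60 min at 37C following 10 min compound preincubation. Stopped with luciferin detection buffer; luminescence read after 20 min.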

Cytochrome P450 3A4 (Homo sapiens), sequence (P08684 whole entry, looked up): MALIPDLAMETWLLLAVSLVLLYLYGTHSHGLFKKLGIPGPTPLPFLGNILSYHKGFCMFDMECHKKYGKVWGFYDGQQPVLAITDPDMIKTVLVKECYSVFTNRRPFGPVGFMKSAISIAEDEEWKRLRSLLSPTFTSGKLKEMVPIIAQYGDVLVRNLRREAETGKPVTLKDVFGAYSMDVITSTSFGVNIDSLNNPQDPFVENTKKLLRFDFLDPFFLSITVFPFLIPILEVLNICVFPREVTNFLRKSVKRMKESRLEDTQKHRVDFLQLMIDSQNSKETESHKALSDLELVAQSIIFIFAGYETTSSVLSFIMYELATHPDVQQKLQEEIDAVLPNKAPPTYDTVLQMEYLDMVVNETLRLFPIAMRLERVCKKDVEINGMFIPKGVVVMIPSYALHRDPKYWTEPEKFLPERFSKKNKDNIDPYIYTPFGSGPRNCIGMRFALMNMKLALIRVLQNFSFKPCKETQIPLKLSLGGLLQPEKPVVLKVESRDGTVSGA
Cytochrome P450 2C9 (Homo sapiens), sequence (P11712 whole entry, looked up): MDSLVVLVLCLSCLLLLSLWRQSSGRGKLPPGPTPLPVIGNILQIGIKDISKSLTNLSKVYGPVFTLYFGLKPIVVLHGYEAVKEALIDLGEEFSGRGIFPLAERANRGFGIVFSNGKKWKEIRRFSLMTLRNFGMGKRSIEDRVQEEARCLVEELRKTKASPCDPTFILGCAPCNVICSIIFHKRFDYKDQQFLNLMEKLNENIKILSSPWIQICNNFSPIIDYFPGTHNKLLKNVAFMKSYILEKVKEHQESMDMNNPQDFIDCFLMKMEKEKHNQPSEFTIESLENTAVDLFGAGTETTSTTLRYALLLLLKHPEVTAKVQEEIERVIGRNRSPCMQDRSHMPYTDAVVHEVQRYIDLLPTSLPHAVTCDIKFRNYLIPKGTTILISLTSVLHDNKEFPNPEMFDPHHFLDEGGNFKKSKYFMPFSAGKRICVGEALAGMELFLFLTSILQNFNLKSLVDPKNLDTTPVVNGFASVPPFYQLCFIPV
Cytochrome P450 2C19 (Homo sapiens), sequence (P33261 whole entry, looked up): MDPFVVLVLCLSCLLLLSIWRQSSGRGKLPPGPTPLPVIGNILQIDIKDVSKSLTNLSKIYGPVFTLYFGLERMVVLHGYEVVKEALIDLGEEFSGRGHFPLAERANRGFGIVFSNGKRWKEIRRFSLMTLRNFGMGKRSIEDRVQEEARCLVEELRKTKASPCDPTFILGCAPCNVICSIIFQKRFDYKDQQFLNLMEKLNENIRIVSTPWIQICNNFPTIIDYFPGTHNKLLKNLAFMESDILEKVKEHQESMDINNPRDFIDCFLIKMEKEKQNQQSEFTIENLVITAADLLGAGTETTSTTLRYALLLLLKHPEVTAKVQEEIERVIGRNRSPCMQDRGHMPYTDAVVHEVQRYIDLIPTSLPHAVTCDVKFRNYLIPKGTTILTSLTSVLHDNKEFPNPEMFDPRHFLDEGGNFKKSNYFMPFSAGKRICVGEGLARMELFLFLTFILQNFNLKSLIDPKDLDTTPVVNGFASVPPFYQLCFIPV
Cytochrome P450 1A2 (Homo sapiens), sequence (P05177 whole entry, looked up): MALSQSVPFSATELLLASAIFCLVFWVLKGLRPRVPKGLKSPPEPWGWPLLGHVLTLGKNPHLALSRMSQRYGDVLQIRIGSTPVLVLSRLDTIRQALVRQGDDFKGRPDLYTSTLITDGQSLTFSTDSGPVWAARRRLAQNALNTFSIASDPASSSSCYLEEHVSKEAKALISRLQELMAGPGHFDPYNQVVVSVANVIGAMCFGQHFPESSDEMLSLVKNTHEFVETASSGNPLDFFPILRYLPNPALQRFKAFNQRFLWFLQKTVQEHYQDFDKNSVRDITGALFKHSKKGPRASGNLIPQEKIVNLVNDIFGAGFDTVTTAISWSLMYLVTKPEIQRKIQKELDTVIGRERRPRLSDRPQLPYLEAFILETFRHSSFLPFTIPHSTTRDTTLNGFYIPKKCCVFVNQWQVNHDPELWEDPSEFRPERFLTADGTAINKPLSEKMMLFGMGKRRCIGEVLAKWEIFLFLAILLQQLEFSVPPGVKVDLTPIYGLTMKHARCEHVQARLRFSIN

For `CCCCCC1=C2CNC(CC(C)C)(C(=O)OC)C=C2C(C)C1=O` (centres undefined), the Potency in test [1] was 25.1 µM (active); in test [4] it was 3.16 µM (active); in test [6], 5.01 µM (active). The Potency entry in test [2], in test [3] and in test [5] was “inactive” each time.
Take `COC(=O)[C@@]1(Cc2ccccc2)[C@H]2c3cc(C(=O)N(C)C)n(Cc4ccsc4Br)c3C[C@H]2CN1C(=O)c1ccccc1`: the Potency result in test [1], in test [2], in test [3] and in test [5] was “inactive” throughout. For the same compound, the Potency in test [4] is 3.98 µM (active); in test [7] it was 1.58 µM (active); in test [8], 2 µM (active).
As to `COC(=O)N[C@H](c1ccccc1)[C@@]1(C)C[C@@H]1[C@@H](C)C(=O)Nc1ccc2ccccc2c1`, the Potency in test [1] was 12.6 µM (active); in test [4], 3.98 µM (active); in test [7] it was 0.199 µM (active); in test [6] it was 0.0316 µM (active); in test [8], 3.16 µM (active). For the same compound, the Potency result in test [2], in test [3] and in test [5] was “inactive” in each case.
`CC1=C(C(=O)OCc2ccccc2)C(c2ccc3ccccc3c2)NC(=O)N1CCCCCC(=O)O` (centres undefined): the Potency in test [1] was 20 µM (active); in test [4], 7.94 µM (active). The Potency entry in test [2], in test [3] and in test [5] was “inactive” each time.
As to `C=C(CC1([C@@H](NP(=O)(c2ccccc2)c2ccccc2)[C@H]2C[C@@H]2CCN(C(=O)OCC)S(=O)(=O)c2ccc(C)cc2)CC1)c1ccccc1`, the Potency result in test [1], in test [2], in test [3] and in test [5] was “inactive” each time. In addition, the Potency in test [7] is 1.58 µM (active).
As for `CC(=O)N[C@H](c1ccccc1)[C@@]1(C)C[C@@H]1[C@@H](C)C(=O)Nc1ccc2ccccc2c1`, the Potency in test [1] was 15.8 µM (active); in test [7] it was 7.94 µM (active); in test [6], 2 µM (active); in test [8], 5.01 µM (active). In addition, the Potency result in test [2], in test [3] and in test [5] was “inactive” in each case.
`C[C@@H](C(=O)NCc1ccccn1)[C@H]1C[C@]1(C)[C@H](NC(=O)OCc1ccccc1)c1ccccc1`: the Potency is 25.1 µM (active) in test [1], 5.01 µM (active) in test [7], 12.6 µM (active) in test [6] and 2 µM (active) in test [8]. Moreover, the Potency result in test [2], in test [3] and in test [5] was “inactive” throughout.
With `COC(=O)[C@@]1(Cc2ccccc2)[C@H]2c3cc(C(=O)N4CCCC4)n(Cc4ccc(S(C)(=O)=O)cc4)c3C[C@H]2CN1C(=O)c1ccccc1`, the Potency entry in test [1], in test [2], in test [3] and in test [5] was “inactive” each time. For the same compound, in test [7], the Potency was 3.16 µM (active).
Regarding `CCCc1cc2c(n1CCc1ccc(Cl)cc1)C(C)C1CN(C(=O)c3ccccc3)C(C)(C(=O)OC)C21` (centres undefined), the Potency is 25.1 µM (active) in test [1], 5.01 µM (active) in test [7], 5.01 µM (active) in test [6] and 6.31 µM (active) in test [8]. For the same compound, the Potency entry in test [2], in test [3] and in test [5] was “inactive” in each case.
On to `COC(=O)[C@@]1(Cc2ccccc2)[C@H]2c3cc(C(=O)N4CCCC4)n(Cc4nc5ccccc5[nH]4)c3C[C@H]2CN1C(=O)c1ccccc1`, for which the Potency is 12.6 µM (active) in test [1], 1.26 µM (active) in test [7] and 7.94 µM (active) in test [6]. Also, the Potency entry in test [2], in test [3] and in test [5] was “inactive” in each case.
As to `CC1(C)C(=O)C(c2ccccc2)=C2CN3C(=O)N(CCc4ccccc4)C(=O)C3(Cc3ccc(C(F)(F)F)cc3)C=C21` (centres undefined), the Potency entry in test [1], in test [2], in test [3] and in test [5] was “inactive” each time. Besides, in test [7], the Potency is 2 µM (active).
`CCCC[C@H]1C[C@@H]1[C@@H]1N(P(=O)(c2ccccc2)c2ccccc2)C[C@@](O)(c2ccccc2)CC12CC2`: the Potency result in test [1], in test [2], in test [3] and in test [5] was “inactive” throughout. Further, the Potency in test [7] was 2 µM (active).
With `COC(=O)C1(Cc2ccccc2)C=C2C(=C(C(C)C)C(=O)C2C)CN1` (centres undefined), the values for the Potency in test [1] and in test [7] were 15.8 µM (active) and 7.94 µM (active), respectively. In addition, the Potency result in test [2], in test [3] and in test [5] was “inactive” in each case.
Turning to `C[C@@H](C(=O)NCc1ccc(S(C)(=O)=O)cc1)[C@H]1C[C@]1(C)[C@H](NC(=O)OCc1ccccc1)c1ccccc1`, the Potency is 12.6 µM (active) in test [1], 3.16 µM (active) in test [7] and 0.398 µM (active) in test [6]. Besides, the Potency entry in test [2], in test [3] and in test [5] was “inactive” in each case.
With `CCC[C@@H]1C[C@@]1(CCC)C(NC(=O)c1cccs1)c1ccc(Cl)cc1` (some centres undefined), the values for the Potency in test [1] and in test [7] were 10 µM (active) and 6.31 µM (active), respectively. Besides, the Potency result in test [2], in test [3] and in test [5] was “inactive” in each case.
Regarding `Cc1ccc(CNC(=O)[C@H]2C[C@@H]2[C@H](NP(=O)(c2ccccc2)c2ccccc2)c2ccccc2)c(F)c1F`, the Potency result in test [1], in test [2], in test [3] and in test [5] was “inactive” each time. The Potency in test [7] is 0.316 µM (active).
For the compound `COCC1C2CC[C@H]3C(OCc4ccc(OC)cc4)OC[C@]4(C)[C@H]3C2=C(CN4C(=O)OC(C)(C)C)[C@H](C)C1COC` (some centres undefined), the Potency in test [1] was 15.8 µM (active); in test [7], 1.58 µM (active). Further, the Potency entry in test [2], in test [3] and in test [5] was “inactive” each time.
With `Cc1nn(C)c(Cl)c1S(=O)(=O)N[C@@H](c1ccccc1)[C@]1(C)C[C@H]1[C@@H](C)C(=O)Nc1ccc2ccccc2c1`, the figures for the Potency in test [1] and in test [7] were 5.01 µM (active) and 1.26 µM (active), respectively. Moreover, the Potency entry in test [2], in test [3] and in test [5] was “inactive” in each case.
For the compound `COC(=O)C1(Cc2ccccc2)C2c3cc(C(=O)N4CCCC4)n(Cc4ccc(OC(F)(F)F)cc4)c3CC2CN1C(=O)c1ccccc1` (centres undefined), the Potency entry in test [1], in test [2], in test [3] and in test [5] was “inactive” throughout. Also, the Potency in test [7] was 3.16 µM (active).
Consider `C[C@@H](C(=O)NCCF)[C@H]1C[C@]1(C)[C@H](NC(=O)OCc1ccccc1)c1ccccc1`, for which the Potency in test [1] was 15.8 µM (active); in test [7] it was 3.98 µM (active); in test [6] it was 6.31 µM (active); in test [8], 1.26 µM (active). For the same compound, the Potency result in test [2], in test [3] and in test [5] was “inactive” in each case.
As for `Cc1cc(CNC(=O)[C@@H]2C[C@H]2[C@@H](NP(=O)(c2ccccc2)c2ccccc2)c2ccccc2)nn1C`, the Potency entry in test [1], in test [2], in test [3] and in test [5] was “inactive” throughout. Further, the Potency in test [7] was 0.398 µM (active).
In the case of `COC(=O)[C@@]1(Cc2ccc(F)cc2)[C@H]2c3cc(C(=O)N(C)C)n(CCCNc4ccc(C(F)(F)F)cc4Cl)c3C[C@H]2CN1C(=O)c1ccccc1`, the Potency result in test [1], in test [2], in test [3] and in test [5] was “inactive” each time. Also, the Potency in test [7] is 1.58 µM (active).
`CNC(=O)[C@H](C)[C@@H]1C[C@@]1(C)[C@@H](NC(=O)OCc1ccccc1)c1ccccc1`: the Potency in test [1] was 20 µM (active); in test [7] it was 2.51 µM (active); in test [6] it was 3.16 µM (active); in test [8], 0.631 µM (active). Moreover, the Potency result in test [2], in test [3] and in test [5] was “inactive” in each case.
Consider `C[C@@H](C(=O)Nc1ccc2ccccc2c1)[C@H]1C[C@]1(C)[C@H](NC(=O)Oc1ccc(F)cc1)c1ccccc1`, for which the Potency entry in test [1], in test [2], in test [3] and in test [5] was “inactive” in each case. Besides, the values for the Potency in test [7] and in test [6] were 0.794 µM (active) and 2.51 µM (active), respectively.

The values above are taken from PubChem BioAssay (NCATS).
